Measured values as given in PMC9911399, “Two distinct binding modes provide the RNA-binding protein RbFox with extraordinary sequence specificity”.
Changes are numbered by the printed parent chain; changes in the protein carry UniProt numbers. The full ranking holds about 16,000 sequences; the median of “ka relative to ugcaugu” is about 0.096, and the highest 2% start at about 0.35. The sample as a whole holds a higher share of the highest values than the screen did.

T1: RBFOX1 RRM RbFoxmut (Fox-RRM*) (Homo sapiens, UniProt Q9NWB1 109-208, R118D;E147R;N151S;E152T)
T1 sequence: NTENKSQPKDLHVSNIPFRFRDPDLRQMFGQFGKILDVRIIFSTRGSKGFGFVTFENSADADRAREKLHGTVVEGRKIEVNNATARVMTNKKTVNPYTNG

B1: CGCUCCU (DNA:RNA)
RNA: GGGAGACCGGAAUUCAGAUUGUCCCGCUCCUUUAAAUCCCGUCGUAGCCACCA
DNA 1: CAATCTGAATTCCGGTCTCCC
DNA 2: TGGTGGCTACGACGGGATT
B2: GGAGGUA (DNA:RNA)
RNA: B1 RNA with C25G, C27A, U28G, C29G, C30U, U31A
DNA 1: CAATCTGAATTCCGGTCTCCC
DNA 2: TGGTGGCTACGACGGGATT
B3: GGCCGUU (DNA:RNA)
RNA: B1 RNA with C25G, U28C, C29G, C30U
DNA 1: CAATCTGAATTCCGGTCTCCC
DNA 2: TGGTGGCTACGACGGGATT
B4: GUUUUCU (DNA:RNA)
RNA: B1 RNA with C25G, G26U, C27U, C29U
DNA 1: CAATCTGAATTCCGGTCTCCC
DNA 2: TGGTGGCTACGACGGGATT
B5: CAGAACG (DNA:RNA)
RNA: B1 RNA with G26A, C27G, U28A, C29A, U31G
DNA 1: CAATCTGAATTCCGGTCTCCC
DNA 2: TGGTGGCTACGACGGGATT
B6: GAACGUG (DNA:RNA)
RNA: GGGAGACCGGAAUUCAGAUUGUCCGAACGUGUUAAAUCCCGUCGUAGCCACCA
DNA 1: CAATCTGAATTCCGGTCTCCC
DNA 2: TGGTGGCTACGACGGGATT
B7: AGAACGU (DNA:RNA)
RNA: B1 RNA with C25A, C27A, U28A, C30G
DNA 1: CAATCTGAATTCCGGTCTCCC
DNA 2: TGGTGGCTACGACGGGATT
B8: AGGAACG (DNA:RNA)
RNA: B1 RNA with C25A, C27G, U28A, C29A, U31G
DNA 1: CAATCTGAATTCCGGTCTCCC
DNA 2: TGGTGGCTACGACGGGATT
B9: AGGACCG (DNA:RNA)
RNA: B1 RNA with C25A, C27G, U28A, U31G
DNA 1: CAATCTGAATTCCGGTCTCCC
DNA 2: TGGTGGCTACGACGGGATT
B10: GGGAACG (DNA:RNA)
RNA: B1 RNA with C25G, C27G, U28A, C29A, U31G
DNA 1: CAATCTGAATTCCGGTCTCCC
DNA 2: TGGTGGCTACGACGGGATT
B11: UGAACGU (DNA:RNA)
RNA: B1 RNA with C25U, C27A, U28A, C30G
DNA 1: CAATCTGAATTCCGGTCTCCC
DNA 2: TGGTGGCTACGACGGGATT
B12: GAGAACG (DNA:RNA)
RNA: B6 RNA with A27G, C28A, G29A, U30C
DNA 1: CAATCTGAATTCCGGTCTCCC
DNA 2: TGGTGGCTACGACGGGATT
B13: GUGAACG (DNA:RNA)
RNA: B6 RNA with A26U, A27G, C28A, G29A, U30C
DNA 1: CAATCTGAATTCCGGTCTCCC
DNA 2: TGGTGGCTACGACGGGATT
B14: UGGACAG (DNA:RNA)
RNA: B1 RNA with C25U, C27G, U28A, C30A, U31G
DNA 1: CAATCTGAATTCCGGTCTCCC
DNA 2: TGGTGGCTACGACGGGATT
B15: CCUUCUU (DNA:RNA)
RNA: B1 RNA with G26C, C27U, C30U
DNA 1: CAATCTGAATTCCGGTCTCCC
DNA 2: TGGTGGCTACGACGGGATT
B16: UCGGAUG (DNA:RNA)
RNA: B6 RNA with G25U, A26C, A27G, C28G, G29A
DNA 1: CAATCTGAATTCCGGTCTCCC
DNA 2: TGGTGGCTACGACGGGATT
B17: GAAGCGU (DNA:RNA)
RNA: B6 RNA with C28G, G29C, U30G, G31U
DNA 1: CAATCTGAATTCCGGTCTCCC
DNA 2: TGGTGGCTACGACGGGATT
B18: GCCAUGU (DNA:RNA)
RNA: B1 RNA with C25G, G26C, U28A, C29U, C30G
DNA 1: CAATCTGAATTCCGGTCTCCC
DNA 2: TGGTGGCTACGACGGGATT
B19: GUUUUUU (DNA:RNA)
RNA: B1 RNA with C25G, G26U, C27U, C29U, C30U
DNA 1: CAATCTGAATTCCGGTCTCCC
DNA 2: TGGTGGCTACGACGGGATT
B20: CCGCAUG (DNA:RNA)
RNA: B6 RNA with G25C, A26C, A27G, G29A
DNA 1: CAATCTGAATTCCGGTCTCCC
DNA 2: TGGTGGCTACGACGGGATT
B21: CCCCGCA (DNA:RNA)
RNA: B1 RNA with G26C, U28C, C29G, U31A
DNA 1: CAATCTGAATTCCGGTCTCCC
DNA 2: TGGTGGCTACGACGGGATT
B22: CGCAUUG (DNA:RNA)
RNA: B1 RNA with U28A, C29U, C30U, U31G
DNA 1: CAATCTGAATTCCGGTCTCCC
DNA 2: TGGTGGCTACGACGGGATT
B23: CGCAUGU (DNA:RNA)
RNA: B1 RNA with U28A, C29U, C30G
DNA 1: CAATCTGAATTCCGGTCTCCC
DNA 2: TGGTGGCTACGACGGGATT
B24: GCAUGUU (DNA:RNA)
RNA: B6 RNA with A26C, C28U, G31U
DNA 1: CAATCTGAATTCCGGTCTCCC
DNA 2: TGGTGGCTACGACGGGATT
B25: GCAUAGU (DNA:RNA)
RNA: B1 RNA with C25G, G26C, C27A, C29A, C30G
DNA 1: CAATCTGAATTCCGGTCTCCC
DNA 2: TGGTGGCTACGACGGGATT
B26: GCAAUGU (DNA:RNA)
RNA: B6 RNA with A26C, C28A, G29U, U30G, G31U
DNA 1: CAATCTGAATTCCGGTCTCCC
DNA 2: TGGTGGCTACGACGGGATT
B27: UACUGCC (DNA:RNA)
RNA: B1 RNA with C25U, G26A, C29G, U31C
DNA 1: CAATCTGAATTCCGGTCTCCC
DNA 2: TGGTGGCTACGACGGGATT
B28: CCGGCAC (DNA:RNA)
RNA: B1 RNA with G26C, C27G, U28G, C30A, U31C
DNA 1: CAATCTGAATTCCGGTCTCCC
DNA 2: TGGTGGCTACGACGGGATT
B29: CUGGUGA (DNA:RNA)
RNA: B1 RNA with G26U, C27G, U28G, C29U, C30G, U31A
DNA 1: CAATCTGAATTCCGGTCTCCC
DNA 2: TGGTGGCTACGACGGGATT
B30: AGGAGUA (DNA:RNA)
RNA: B6 RNA with G25A, A26G, A27G, C28A, G31A
DNA 1: CAATCTGAATTCCGGTCTCCC
DNA 2: TGGTGGCTACGACGGGATT
B31: UAGUAGU (DNA:RNA)
RNA: B1 RNA with C25U, G26A, C27G, C29A, C30G
DNA 1: CAATCTGAATTCCGGTCTCCC
DNA 2: TGGTGGCTACGACGGGATT

target: T1, RBFOX1 RRM RbFoxmut (Fox-RRM*); assay: EMSA; HiTS-Eq, 1 nM pool, 10 min; buffer printed only for the single-RNA assays: 10 mM Tris pH 7.5, 150 mM NaCl, 3.4 mM EDTA, 0.001% NP-40, 30 C; conditions: tags: His6 N-terminal (pET28a); label: 5' 32P
Method in brief: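 These values rest on relative association constants, computed from read-count changes of each RNA species versus the control reaction and normalised to the cognate motif. Reads came from free RNA recovered by 8% native PAGE after purified RbFox RRM (wild type or mutant) at increasing concentrations was equilibrated for 10 min in 50 µL with 1 nM of a 5′-radiolabelled pool with 7 randomized nucleotides and DNA-annealed flanks.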

Row | Binder | binding signal
1 | B1 | 0.0521 KA relative to UGCAUGU
2 | B2 | 0.121 KA relative to UGCAUGU
3 | B3 | 0.0754 KA relative to UGCAUGU
4 | B4 | 0.0724 KA relative to UGCAUGU
5 | B5 | 0.168 KA relative to UGCAUGU
6 | B6 | 0.226 KA relative to UGCAUGU
7 | B7 | 0.149 KA relative to UGCAUGU
8 | B8 | 0.576 KA relative to UGCAUGU
9 | B9 | 0.183 KA relative to UGCAUGU
10 | B10 | 0.472 KA relative to UGCAUGU
11 | B11 | 0.242 KA relative to UGCAUGU
12 | B12 | 0.347 KA relative to UGCAUGU
13 | B13 | 0.538 KA relative to UGCAUGU
14 | B14 | 0.0526 KA relative to UGCAUGU
15 | B15 | 0.0561 KA relative to UGCAUGU
16 | B16 | 0.119 KA relative to UGCAUGU

Row | Binder | binding signal
17 | B17 | 0.0921 KA relative to UGCAUGU
18 | B18 | 0.188 KA relative to UGCAUGU
19 | B19 | 0.0932 KA relative to UGCAUGU
20 | B20 | 1.13 KA relative to UGCAUGU
21 | B21 | 0.118 KA relative to UGCAUGU
22 | B22 | 0.179 KA relative to UGCAUGU
23 | B23 | 1.08 KA relative to UGCAUGU
24 | B24 | 0.776 KA relative to UGCAUGU
25 | B25 | 0.192 KA relative to UGCAUGU
26 | B26 | 0.12 KA relative to UGCAUGU
27 | B27 | 0.217 KA relative to UGCAUGU
28 | B28 | 0.0571 KA relative to UGCAUGU
29 | B29 | 0.0924 KA relative to UGCAUGU
30 | B30 | 0.168 KA relative to UGCAUGU
31 | B31 | 0.121 KA relative to UGCAUGU
